# Assay outcomes (PubChem BioAssay)
# Most compounds without a hit are left out; they make up all but 2.8% or so of the library.
# GLP-1R agonist – agonists of human GLP-1 receptor; P43220; HEK293 GLP-1R CRE-luciferase, luminescence, 4-6 h; cells express a hypersensitive GLP-1R form; Potency, µM (series often up to 45.6 µM), for inactives: at the highest dose activation, actives largely listed as activators; actives 0.007% (n = 380,000); AID 624172; further: potency means the concentration at half of the fitted maximal effect; % of control where 0% means no effect
# KCNH2 WT inh – blocks the wildtype human KCNH2 potassium channel; U2OS, BacMam KCNH2, thallium flux FluxOr; stronger effect = lower value; actives 0.37% (n = 340,000); Q12809; AID 720551; activity change, % at 1.84 µM;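 active means maximum activity change below -70%; inconclusive means maximum activity change between -70% and -50%; inactive means maximum activity change above -50%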; further: on the % scale 0 is the no-effect control and ±100 the full control effect
# Target sequence (Q12809 whole entry, looked up): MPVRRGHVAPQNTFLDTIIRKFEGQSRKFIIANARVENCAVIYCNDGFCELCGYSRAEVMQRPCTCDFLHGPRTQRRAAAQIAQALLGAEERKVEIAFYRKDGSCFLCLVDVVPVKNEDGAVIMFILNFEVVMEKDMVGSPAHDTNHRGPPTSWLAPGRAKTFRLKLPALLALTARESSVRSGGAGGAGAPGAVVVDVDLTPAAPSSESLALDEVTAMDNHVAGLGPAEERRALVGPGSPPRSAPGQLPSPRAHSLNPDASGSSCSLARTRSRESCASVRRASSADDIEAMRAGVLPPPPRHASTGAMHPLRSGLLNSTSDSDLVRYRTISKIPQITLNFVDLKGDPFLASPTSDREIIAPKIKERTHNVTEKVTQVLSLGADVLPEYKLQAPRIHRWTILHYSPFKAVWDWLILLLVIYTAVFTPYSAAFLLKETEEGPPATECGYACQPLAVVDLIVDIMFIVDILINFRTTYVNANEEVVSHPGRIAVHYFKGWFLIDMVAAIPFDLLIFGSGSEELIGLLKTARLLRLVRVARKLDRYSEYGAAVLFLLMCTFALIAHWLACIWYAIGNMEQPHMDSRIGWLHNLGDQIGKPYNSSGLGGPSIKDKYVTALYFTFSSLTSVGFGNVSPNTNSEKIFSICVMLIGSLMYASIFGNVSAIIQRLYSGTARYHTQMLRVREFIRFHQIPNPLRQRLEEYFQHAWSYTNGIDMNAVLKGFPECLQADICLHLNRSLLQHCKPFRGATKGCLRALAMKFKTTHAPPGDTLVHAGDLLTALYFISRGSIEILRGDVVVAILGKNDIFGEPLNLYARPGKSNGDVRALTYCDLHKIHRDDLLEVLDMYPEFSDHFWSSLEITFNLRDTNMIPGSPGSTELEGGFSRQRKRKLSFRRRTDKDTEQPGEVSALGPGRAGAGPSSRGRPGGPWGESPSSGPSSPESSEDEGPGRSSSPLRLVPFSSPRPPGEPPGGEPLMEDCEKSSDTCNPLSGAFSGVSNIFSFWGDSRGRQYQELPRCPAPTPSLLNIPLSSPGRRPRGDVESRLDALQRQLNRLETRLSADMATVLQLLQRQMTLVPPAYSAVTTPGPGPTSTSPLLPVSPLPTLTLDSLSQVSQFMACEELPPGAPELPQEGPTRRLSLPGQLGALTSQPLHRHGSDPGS
#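 U2OS cells transduced with wild-type KCNH2 virus are loaded with FluxOr dye for 45 min, and thallium flux is measured in kinetic reads before and after stimulation buffer. Rate constants are normalized to DMSO controls.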
# GLS inhibitor – blocks human kidney-isoform glutaminase activity. actives 0.21% (n = 410,000). Potency, µM (highest dose often 45.5 µM), without a hit: at the highest dose activity change, negative = inhibition, hits mostly inhibitors. AID 624170. GLS enzymatic activity, qHTS titration. O94925; further: potency means the concentration at half of the fitted maximal effect; on the % scale 0 is the no-effect control and ±100 the full control effect
#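 hKGA in 45 mM KH2PO4 (pH 8.2), 0.02% Tween-20 with compound, then 1mM L-Glutamine (stock as added) plus glutamate oxidase/HRP/Amplex red coupling mix. Fluorescence read initially and after 30 min at RT; signal change reflects glutamate formation.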
# GLP1R inv ag – inverse agonists of human GLP-1 receptor. P43220. HEK293 GLP-1R CRE-luciferase, luminescence, 24 h; GLP-1R form is constitutively active. Potency, µM (top dose mostly 38.3 µM), without a hit: at the top dose activity change, negative = inhibition, most hits filed as inhibitors. actives 1.6% (n = 410,000). AID 624417; further: potency means the concentration at half of the fitted maximal effect; on the % scale 0 is the no-effect control and ±100 the full control effect; nearly all actives have a fitted effect of over 55% in size
#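 qHTS in 1536-well format: reporter HEK293 cells expressing constitutive GLP-1R activity in DMEM + 10% Nu serum, 24 hr with compounds at 37 deg C, luminescence read after 12 min with detection reagent.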
# KCNH2 3.1 block – blocks the human KCNH2 3.1 channel isoform; U2OS KCNH2 3.1, thallium flux FluxOr; stronger effect = lower value; activity change, % (tested at about 1.8 µM); actives 0.95% (n = 340,000);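 active means maximum activity change below -70%; inconclusive means maximum activity change from -70% to -50%; inactive means maximum activity change above -50%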;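 further: thallium influx rate constant from kinetic fluorescence after stimulation buffer; on the % scale 0 is the no-effect control and ±100 the full control effect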
#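 FluxOr-based Tl+ influx in U2OS cells transduced with KCNH2 3.1 virus; rate constants normalized to DMSO controls.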
# GLP1R cytotox – cytotoxicity counter-screen for GLP-1 receptor inverse agonists; Potency, µM (highest dose often 38.3 µM), without a hit: at the top dose activity change, negative = inhibition, most hits filed as inhibitors; actives 0.13% (n = 410,000); AID 624418; HEK293 cAMP-luciferase reporter cells, luminescence, 24 h;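 further: loss of luciferase light is scored as toxicity; potency means the concentration at half of the fitted maximal effect; on the % scale 0 is the no-effect control and ±100 the full control effect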
#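 Luminescence readout: signal drop marks cytotoxicity. Plated cells grew 12 h at 37 °C, 5% CO2, received 23 nL compound for 24 h, then got luciferase reagent, read after 12 min at RT.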
# * hit, by the source's call; u = inconclusive; x = no result shown. Unless noted, the call rests on the fitted dose curve; in most records, active means well fitted curve in the direction sought with a large enough effect; inconclusive means small, poorly fitted or top-dose-only effect, or another doubt; inactive means no such curve, though single readings can be large; an effect the other way counts as inactive or inconclusive.
SMILES,GLP-1R agonist,KCNH2 WT inh,GLS inhibitor,GLP1R inv ag,KCNH2 3.1 block,GLP1R cytotox
C=CCN=c1scc(-c2ccc3c(c2)NC(=O)CO3)n1/N=C(\C)c1ccccn1,6%,2,4%,-30%,-95*,u
COc1cc(OC)c2c(-c3ccccc3)cc(=O)oc2c1C(CCN1CCCC1)c1ccc2c(c1)OCO2 (centres undefined),10%,-82*,10%,31%,17,2%
COc1cccc(CNC(=O)[C@@H]2CCCN2C(=O)[C@H]2CCCCN2C(=O)c2cccc3ccccc23)c1,6%,x,7%,-16%,x,5%
Cc1cccc(C(=O)NNS(=O)(=O)c2ccccc2)c1O,4%,-1,6.3µM*,-3%,-1,-9%
Cc1cc2c(cc3c(SCc4ccc(Cl)cc4)nncn32)o1,x,x,-1%,-2%,x,2%
CC(C)(C)NC(=O)C(c1ccc(O)cc1)N(C(=O)Cn1nnc(-c2ccc(F)cc2)n1)c1ccccc1F (centres undefined),-5%,-3,-5%,8.9µM*,3,-11%
COc1cc(NC(=O)CC2C(=O)N(c3cccc(C)c3)C(=O)N2Cc2cccs2)cc(OC)c1 (centres undefined),x,x,1%,u,x,-19%
CCOc1ccc2nc(N3CCCC(C(=O)N4CCN(CC)CC4)C3)sc2c1 (centres undefined),5%,6,-1%,-27%,-86*,7%
COc1cccc(-c2cc(C(=O)Nc3cnn(Cc4ccc(Cl)cc4Cl)c3)no2)c1,x,x,-5%,11%,x,-18%
COc1ccc(-c2[nH]c(-c3ccc(F)cc3)nc2SCC(=O)NC2CCCC2)cc1,4%,-3,0%,7.9µM*,7,-20%
O=C(N/N=C/c1ccc(O)cc1O)c1ccncc1,-1%,3,13µM*,u,11,3%
O=C(Nc1cc(Cl)cc(Cl)c1)C(NCC1CCCO1)c1ccccc1 (centres undefined),-4%,-1,3%,5µM*,4,-21%
CCOc1ccc(CN2CCN(Cc3[nH]c4ccc(OC)cc4c3C)CC2CCO)cc1 (centres undefined),6%,-73*,7%,13µM*,-107*,-22%
COc1cccc(CN(CC(=O)NCC2CCCO2)C(=O)CNS(=O)(=O)c2ccccc2)c1 (centres undefined),-2%,5,3%,0%,-11,12%
CC1=C(C(=O)N(C)C)CC(CC(=O)NC(c2ccccc2)c2ccccc2)C(=O)N1Cc1ccc(C(C)(C)C)cc1 (centres undefined),2%,3,-1%,u,-16,-18%
O=C(Cn1c(=O)nc(-c2ccccc2)c2ccccc21)NCCCc1ccccc1,-1%,x,-8%,-12%,x,-5%
CCc1cc(-c2nnn(-c3cc(C(C)C)ccc3C)c2CC)ccc1-c1cn(CCc2c[nH]c3ccccc23)nn1,1%,0,-5%,2.5µM*,4,-33%
Clc1ccc(-c2ccc(/C=N/Nc3cc(N4CCOCC4)nc(N4CCOCC4)n3)o2)cc1,-7%,u,3%,u,-95*,111%
CCn1c(C)cs/c1=N\S(=O)(=O)c1ccccc1,2%,-4,-15%,24%,-22,12%
CCC(/C=C1\Oc2ccc(OC)cc2N1C)=C\c1sc2ccccc2[n+]1CCCS(=O)(=O)[O-],-5%,0,-4%,-16%,11,-16%
C#CCn1c(=NC(=O)c2ccc(S(=O)(=O)N3CCc4ccccc4C3)cc2)sc2cc(S(N)(=O)=O)ccc21,-31%,2,13%,4µM*,-21,3.5µM*
Cc1sc(NC(=O)c2ccco2)c(C(c2ccc(F)cc2)N2CCN(C)CC2)c1C (centres undefined),0%,2,-1%,7.1µM*,-8,u
COc1cccc(-c2cccc(NC(=O)C3CCN(Cc4cccc(C)n4)CC3)c2)c1,-1%,9,1%,-21%,-12,8%
COc1ccc(C(=O)/C=C2/C(=O)Nc3ccccc32)c(OC)c1,-6%,-10,u,u,-2,10µM*
N#C/C(=C/c1ccc(Sc2nc3ccccc3[nH]2)o1)c1cccc(Br)c1,-5%,-7,-12%,10µM*,-7,61%
SMILES,GLP-1R agonist,KCNH2 WT inh,GLS inhibitor,GLP1R inv ag,KCNH2 3.1 block,GLP1R cytotox
Oc1ccc(N=Nc2ccc3c(c2)OCCO3)c2ncccc12,-1%,-4,-10%,u,-7,10µM*
CCCCN1CCc2nc(N3CCN(C)CC3)ncc2C1,x,x,11%,-4%,x,-17%
O=C(Cn1c(SCCOc2ccccc2Cl)nc2ccccc21)N1CCOCC1,x,x,1%,8%,x,5%
O=C(CN1CCN(c2nc(-c3ccc(F)cc3)cs2)CC1)Nc1ccc2c(c1)OCO2,0%,-1,15%,u,-124*,2%
COc1cccc(Nc2nc(CN3CCOCC3)nc3sc4c(c23)CCCC4)c1,2%,-134*,14%,u,-6,-2%
C=C(c1ccccc1Cl)[n+]1ccccc1,7%,-3,-1%,-24%,-4,-1%
O=C(NCC1CC1)c1onc(CSc2ccc(F)cc2)c1C(=O)NCC1CC1,-1%,11,2%,u,3,7%
CNC(=O)[C@@H]1CCC(=O)N1,-1%,6,0%,6%,-7,10%
COc1ccccc1C=NN=C(NN=Cc1ccccc1OC)NN=Cc1ccccc1OC,-7%,37,15%,2.2µM*,22,5µM*
FC(F)(F)c1cnc(/C=C/Nc2ccccc2Cl)c(Cl)c1,-9%,7,0%,5%,8,6%
CCOc1ccc(-n2ccnc2SCC(=O)Nc2cccc3ccccc23)cc1,x,x,1%,1%,x,-2%
CC(C)C[C@H](NC(=O)c1nc[nH]c1C(=O)NCC(=O)OCc1ccccc1)C(=O)OCc1ccccc1,-1%,-121*,-3%,0%,-3,4%
CCCCCn1cc2c(c1-c1ccccc1Br)c(=O)n(C)c(=O)n2C,x,x,-4%,u,x,-9%
Oc1c(C(c2ccccc2Cl)N2CCCC2)ccc2cccnc12 (centres undefined),-4%,-4,9%,3.5µM*,7,15%
COc1ccc(N2CCN(C(=O)c3c(C)oc4ncnc(N5CCCCC5)c34)CC2)cc1,x,x,12%,11µM*,x,-25%
C=Cc1ccc(Cn2c(=O)n(CC3CCC(C(=O)NC(C)C)CC3)c(=O)c3sccc32)cc1 (centres undefined),x,x,1%,17%,x,6%
CCOc1ccc(NC(=O)CN2CCN(CC(=O)Nc3ccc4c(c3)OCO4)CC2)cc1,-4%,-120*,-8%,27%,-106*,-5%
